Some targets named below: Musashi-1 (Homo sapiens, UniProt O43347); FIR (Homo sapiens, UniProt Q9UHX1); HNRNPCP5 (Homo sapiens, UniProt B2RXH8); IGF2BP1 (Homo sapiens, UniProt Q9NZI8); hnRNP-I(3-4) (Homo sapiens, UniProt P26599); VIGILIN(11-14) (Homo sapiens, UniProt Q00341); SAFB1 (Homo sapiens, UniProt Q15424).
What all share (assay): protein domain microarray probed with biotinylated miRNA; Domain array: 20 mM Tris-HCl pH 7.4, 200 mM KCl, 0.2 mM EDTA, 0.05% NP40, 2 ug/ul heparin, overnight 4 C. ORF array: PBS pH 7.0 with RNase inhibitor, 100 ng RNA; high values mean tight binding
What all share (details): ssRNA

The target of another test is T1, hnRNP-F (Homo sapiens, UniProt P52597).
T1 sequence: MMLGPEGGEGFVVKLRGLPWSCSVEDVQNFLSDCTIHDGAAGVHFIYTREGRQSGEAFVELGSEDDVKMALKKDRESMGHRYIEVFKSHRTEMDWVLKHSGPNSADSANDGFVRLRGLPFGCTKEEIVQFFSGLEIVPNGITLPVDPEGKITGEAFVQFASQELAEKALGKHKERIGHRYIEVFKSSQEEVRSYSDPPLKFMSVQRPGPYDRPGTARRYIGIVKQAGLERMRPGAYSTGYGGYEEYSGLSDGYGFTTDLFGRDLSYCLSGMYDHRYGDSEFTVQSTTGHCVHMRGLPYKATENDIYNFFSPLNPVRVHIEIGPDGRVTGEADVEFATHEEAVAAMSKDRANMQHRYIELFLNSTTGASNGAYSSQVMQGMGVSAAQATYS

Another test deals with T2, GRSF1 (Homo sapiens, UniProt Q12849).
T2 sequence: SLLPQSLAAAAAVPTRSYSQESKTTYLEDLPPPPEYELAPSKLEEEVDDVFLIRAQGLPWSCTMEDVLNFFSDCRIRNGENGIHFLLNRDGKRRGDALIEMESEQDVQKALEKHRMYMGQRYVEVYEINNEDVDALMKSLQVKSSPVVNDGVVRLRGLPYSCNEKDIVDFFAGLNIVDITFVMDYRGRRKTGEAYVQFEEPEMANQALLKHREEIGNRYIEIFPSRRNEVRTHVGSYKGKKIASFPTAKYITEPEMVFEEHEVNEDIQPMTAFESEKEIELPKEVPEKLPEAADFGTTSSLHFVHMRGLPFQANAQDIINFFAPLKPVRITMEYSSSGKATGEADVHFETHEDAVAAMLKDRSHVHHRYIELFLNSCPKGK

The target in another test is T3, ENOX2 (Homo sapiens, UniProt Q16206).
T3 sequence: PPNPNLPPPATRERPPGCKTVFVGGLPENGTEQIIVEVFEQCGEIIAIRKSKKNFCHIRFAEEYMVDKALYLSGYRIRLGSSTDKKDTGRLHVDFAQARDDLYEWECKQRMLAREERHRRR

The target of another test is T4, TAT-SF1 (Homo sapiens, UniProt O43719).
T4 sequence: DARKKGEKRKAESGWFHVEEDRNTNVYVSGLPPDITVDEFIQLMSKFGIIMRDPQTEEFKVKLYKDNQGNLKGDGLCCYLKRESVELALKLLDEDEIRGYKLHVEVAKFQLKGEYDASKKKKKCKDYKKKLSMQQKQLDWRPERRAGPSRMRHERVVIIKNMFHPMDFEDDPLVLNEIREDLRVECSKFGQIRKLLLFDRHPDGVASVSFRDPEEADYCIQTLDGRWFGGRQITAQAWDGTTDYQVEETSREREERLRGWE

A further test concerns the target T5, AKAP1 (Homo sapiens, UniProt Q92667).
T5 sequence: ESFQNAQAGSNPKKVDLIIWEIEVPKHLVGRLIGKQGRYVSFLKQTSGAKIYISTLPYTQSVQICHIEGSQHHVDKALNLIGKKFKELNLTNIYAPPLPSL

For the next test, the target named is T6, PSF (Homo sapiens, UniProt P23246).
T6 sequence: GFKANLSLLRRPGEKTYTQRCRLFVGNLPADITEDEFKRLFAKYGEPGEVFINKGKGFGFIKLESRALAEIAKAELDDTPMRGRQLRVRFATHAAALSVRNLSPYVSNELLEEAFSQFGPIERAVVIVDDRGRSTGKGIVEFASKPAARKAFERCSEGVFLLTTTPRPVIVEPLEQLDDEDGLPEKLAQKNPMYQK

The next test deals with T7, ADAR(1) (Homo sapiens, UniProt P55265).
T7 sequence: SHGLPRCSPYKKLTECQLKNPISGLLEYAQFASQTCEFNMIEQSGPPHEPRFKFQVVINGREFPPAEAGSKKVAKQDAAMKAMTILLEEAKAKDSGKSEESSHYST

A further test deals with T8, RKHD1 (Homo sapiens, UniProt Q86XN8).
T8 sequence: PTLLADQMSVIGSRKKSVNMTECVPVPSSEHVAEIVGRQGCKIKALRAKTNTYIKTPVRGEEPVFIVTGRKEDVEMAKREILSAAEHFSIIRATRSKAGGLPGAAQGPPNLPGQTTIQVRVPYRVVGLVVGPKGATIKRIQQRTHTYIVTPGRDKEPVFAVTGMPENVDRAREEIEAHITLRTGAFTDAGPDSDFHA

A further test deals with T9, ANKRD17 (Homo sapiens, UniProt O75179).
T9 sequence: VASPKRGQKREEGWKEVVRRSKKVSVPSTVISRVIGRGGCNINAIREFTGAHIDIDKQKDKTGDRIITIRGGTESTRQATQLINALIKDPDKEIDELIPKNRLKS

In a further test the target is T10, RBMS3 (Homo sapiens, UniProt Q6XE24).
T10 sequence: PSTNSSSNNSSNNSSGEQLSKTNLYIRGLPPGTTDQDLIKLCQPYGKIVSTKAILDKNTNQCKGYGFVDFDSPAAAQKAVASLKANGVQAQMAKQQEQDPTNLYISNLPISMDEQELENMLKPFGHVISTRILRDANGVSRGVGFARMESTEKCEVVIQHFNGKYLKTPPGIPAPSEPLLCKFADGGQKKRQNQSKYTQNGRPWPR

Another test addresses T11, YTHDC2 (Homo sapiens, UniProt Q9H6S0).
T11 sequence: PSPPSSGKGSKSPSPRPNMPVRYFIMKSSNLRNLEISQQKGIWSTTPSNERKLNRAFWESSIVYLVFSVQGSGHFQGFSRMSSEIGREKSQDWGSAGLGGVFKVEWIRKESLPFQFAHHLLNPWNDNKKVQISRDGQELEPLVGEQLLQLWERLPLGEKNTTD

In the next test the target is T12, RBM20 (Homo sapiens, UniProt Q5T481).
T12 sequence: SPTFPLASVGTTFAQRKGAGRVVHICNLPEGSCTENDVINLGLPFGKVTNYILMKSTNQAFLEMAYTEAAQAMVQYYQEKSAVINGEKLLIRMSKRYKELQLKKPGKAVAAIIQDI

In the next test the target is T13, RNPC3(1) (Homo sapiens, UniProt Q96LT9).
T13 sequence: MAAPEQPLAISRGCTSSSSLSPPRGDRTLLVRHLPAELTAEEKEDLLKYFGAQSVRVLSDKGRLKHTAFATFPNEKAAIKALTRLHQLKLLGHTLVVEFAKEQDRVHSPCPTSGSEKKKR

Sequence of hnRNP-I(3-4) (P26599 346-557): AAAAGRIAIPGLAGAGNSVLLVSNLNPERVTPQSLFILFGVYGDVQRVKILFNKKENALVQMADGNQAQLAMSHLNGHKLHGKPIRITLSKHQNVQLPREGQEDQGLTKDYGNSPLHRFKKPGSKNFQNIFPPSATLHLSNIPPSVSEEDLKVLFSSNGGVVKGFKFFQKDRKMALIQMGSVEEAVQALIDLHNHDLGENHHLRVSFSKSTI
Sequence of Musashi-1 (O43347 1-203): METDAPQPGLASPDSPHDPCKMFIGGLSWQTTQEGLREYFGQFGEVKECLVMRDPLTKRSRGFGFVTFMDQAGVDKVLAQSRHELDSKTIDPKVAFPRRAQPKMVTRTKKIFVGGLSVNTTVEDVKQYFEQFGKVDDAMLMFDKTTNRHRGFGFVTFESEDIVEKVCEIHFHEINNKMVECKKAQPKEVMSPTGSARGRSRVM
Sequence of FIR (Q9UHX1 110-559): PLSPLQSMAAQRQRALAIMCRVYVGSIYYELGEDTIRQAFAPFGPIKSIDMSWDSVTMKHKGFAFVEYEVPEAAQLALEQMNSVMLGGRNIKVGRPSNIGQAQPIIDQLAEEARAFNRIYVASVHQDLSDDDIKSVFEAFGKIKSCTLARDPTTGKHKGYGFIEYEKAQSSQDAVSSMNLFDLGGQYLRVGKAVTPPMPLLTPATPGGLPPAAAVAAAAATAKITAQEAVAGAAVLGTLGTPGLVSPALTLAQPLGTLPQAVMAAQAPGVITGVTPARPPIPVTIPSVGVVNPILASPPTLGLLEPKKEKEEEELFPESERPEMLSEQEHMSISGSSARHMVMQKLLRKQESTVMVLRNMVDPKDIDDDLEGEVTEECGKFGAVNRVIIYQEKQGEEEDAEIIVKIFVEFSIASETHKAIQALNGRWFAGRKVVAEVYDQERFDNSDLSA
Sequence of VIGILIN(11-14) (Q00341 861-1229): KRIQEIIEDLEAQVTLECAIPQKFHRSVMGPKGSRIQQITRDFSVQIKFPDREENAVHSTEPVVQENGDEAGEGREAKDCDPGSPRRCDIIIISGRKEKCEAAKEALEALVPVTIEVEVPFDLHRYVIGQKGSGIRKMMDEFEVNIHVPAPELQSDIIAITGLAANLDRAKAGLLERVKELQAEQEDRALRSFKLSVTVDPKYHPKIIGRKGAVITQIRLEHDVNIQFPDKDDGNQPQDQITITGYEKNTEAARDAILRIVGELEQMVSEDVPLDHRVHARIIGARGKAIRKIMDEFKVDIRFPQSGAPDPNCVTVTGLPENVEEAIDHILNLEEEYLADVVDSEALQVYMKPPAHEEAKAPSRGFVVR
Sequence of SAFB1 (Q15424 380-500): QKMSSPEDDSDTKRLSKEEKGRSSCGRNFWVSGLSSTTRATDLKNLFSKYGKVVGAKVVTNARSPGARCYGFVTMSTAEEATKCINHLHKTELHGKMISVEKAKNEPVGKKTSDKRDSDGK
Sequence of HNRNPCP5 (B2RXH8 1-110): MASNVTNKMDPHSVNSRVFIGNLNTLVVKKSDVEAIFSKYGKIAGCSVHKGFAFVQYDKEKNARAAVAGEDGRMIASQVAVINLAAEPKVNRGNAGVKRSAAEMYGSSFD
Sequence of IGF2BP1 (Q9NZI8 1-176): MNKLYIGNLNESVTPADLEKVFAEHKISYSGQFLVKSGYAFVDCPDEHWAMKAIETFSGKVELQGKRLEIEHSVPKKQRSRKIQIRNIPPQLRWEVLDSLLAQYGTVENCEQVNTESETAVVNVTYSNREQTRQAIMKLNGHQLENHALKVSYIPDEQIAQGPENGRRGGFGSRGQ

Consider UGAGGUAGUAGGUUGUGUGGUU, for which the binding signal was found to be 1830 ± 23.3 fluorescence intensity with Musashi-1; 1610 ± 121 fluorescence intensity in the test with FIR; 93.8 ± 2.53 fluorescence intensity with HNRNPCP5; 1210 ± 41.5 fluorescence intensity with hnRNP-F; 47.9 ± 7.33 fluorescence intensity with IGF2BP1; 2120 ± 63.5 fluorescence intensity with GRSF1. Moreover, the binding signal with hnRNP-I(3-4) was 945.75 ± 0.764 fluorescence intensity; in the test with ENOX2, 118 ± 1.51 fluorescence intensity; with TAT-SF1, 184.1 ± 0.318 fluorescence intensity; with AKAP1 it was 202 ± 12.1 fluorescence intensity; with PSF it was 1020 ± 15.7 fluorescence intensity; with ADAR(1), 30.1 ± 1.12 fluorescence intensity. In addition, the binding signal with RKHD1 was found to be 1570 ± 135 fluorescence intensity; with ANKRD17 it was 94.6 ± 8.68 fluorescence intensity; with RBMS3, 564 ± 40.7 fluorescence intensity; with YTHDC2 it was 156 ± 16.8 fluorescence intensity; in the test with VIGILIN(11-14) it was 968 ± 111 fluorescence intensity; with RBM20 it was 66.7 ± 5.15 fluorescence intensity. For the same sequence, the binding signal was 633 ± 29.4 fluorescence intensity in the test with SAFB1 and 391 ± 55.5 fluorescence intensity with RNPC3(1).
For the sequence UGAGGUAGUAGGUUGUAUGGUU, the binding signal with Musashi-1 was 2400 ± 10.1 fluorescence intensity; with FIR, 1510 ± 21.2 fluorescence intensity; in the test with HNRNPCP5, 65.5 ± 1.7 fluorescence intensity; with hnRNP-F, 953.1 ± 0.948 fluorescence intensity; with IGF2BP1 it was 43 ± 9.13 fluorescence intensity; with GRSF1, 2945 ± 11.9 fluorescence intensity. Moreover, the binding signal with hnRNP-I(3-4) was 934 ± 43.3 fluorescence intensity; with ENOX2 it was 74.91 ± 0.417 fluorescence intensity; in the test with TAT-SF1 it was 116 ± 5.61 fluorescence intensity; with AKAP1 it was 102 ± 9.24 fluorescence intensity; in the test with PSF, 837 ± 12.7 fluorescence intensity; with ADAR(1) it was 27.9 ± 1.27 fluorescence intensity. Moreover, the binding signal with RKHD1 was 1910 ± 204 fluorescence intensity; with ANKRD17 it was 51.9 ± 4.92 fluorescence intensity; with RBMS3 it was 363 ± 14.3 fluorescence intensity; with YTHDC2, 143 ± 6.97 fluorescence intensity; with VIGILIN(11-14) it was 911 ± 66.7 fluorescence intensity; in the test with RBM20, 53.6 ± 5.51 fluorescence intensity. For the same sequence, the binding signal was 299 ± 26.8 fluorescence intensity with SAFB1 and 192 ± 55.7 fluorescence intensity with RNPC3(1).
With CAGUGCAAUGAUGAAAGGGCAU, the binding signal was 1460 ± 30.9 fluorescence intensity with Musashi-1; 384 ± 26.4 fluorescence intensity with FIR; 42.4 ± 3.23 fluorescence intensity in the test with HNRNPCP5; 1670 ± 29.4 fluorescence intensity with hnRNP-F; 32.4 ± 2.43 fluorescence intensity in the test with IGF2BP1; 2340 ± 154 fluorescence intensity with GRSF1. Also, the binding signal was determined as 401.7 ± 2.43 fluorescence intensity with hnRNP-I(3-4); 54.1 ± 16.7 fluorescence intensity with ENOX2; 90 ± 1.75 fluorescence intensity in the test with TAT-SF1; 47.9 ± 2.28 fluorescence intensity with AKAP1; 80.6 ± 13.1 fluorescence intensity with PSF; 1330 ± 109 fluorescence intensity in the test with RKHD1. Moreover, the binding signal in the test with ANKRD17 was 37 ± 2.43 fluorescence intensity; with RBMS3, 211.2 ± 1.16 fluorescence intensity; with YTHDC2, 65.2 ± 5.22 fluorescence intensity; with VIGILIN(11-14), 287 ± 28.5 fluorescence intensity; with RBM20 it was 34.77 ± 0.255 fluorescence intensity; in the test with SAFB1, 228 ± 31.6 fluorescence intensity. The same sequence came in with a binding signal in the test with RNPC3(1) of 61.8 ± 4.94 fluorescence intensity.
On to AGAGGUAGUAGGUUGCAUAGUU, for which the binding signal worked out at 3624 ± 8.34 fluorescence intensity with Musashi-1; 939 ± 116 fluorescence intensity in the test with FIR; 48 ± 3.14 fluorescence intensity in the test with HNRNPCP5; 2388 ± 13.7 fluorescence intensity with hnRNP-F; 35.9 ± 7.28 fluorescence intensity with IGF2BP1; 4990 ± 87.4 fluorescence intensity with GRSF1. Besides, the binding signal with hnRNP-I(3-4) was found to be 786.56 ± 0.269 fluorescence intensity; in the test with ENOX2, 77.1 ± 15.4 fluorescence intensity; in the test with TAT-SF1, 125.2 ± 1.17 fluorescence intensity; in the test with AKAP1 it was 91.72 ± 0.827 fluorescence intensity; with PSF it was 905 ± 13.5 fluorescence intensity; with ADAR(1), 20.7 ± 1.3 fluorescence intensity. For the same sequence, the binding signal with RKHD1 is 2940 ± 199 fluorescence intensity; in the test with ANKRD17 it was 36.4 ± 1.75 fluorescence intensity; with RBMS3 it was 410 ± 20.1 fluorescence intensity; with YTHDC2, 114 ± 5.32 fluorescence intensity; in the test with VIGILIN(11-14), 285 ± 6.8 fluorescence intensity; in the test with RBM20, 39.7 ± 5.85 fluorescence intensity. For the same sequence, the binding signal was 280 ± 28.4 fluorescence intensity with SAFB1 and 201 ± 18.2 fluorescence intensity with RNPC3(1).
Regarding UGAGGUAGUAGGUUGUAUAGUU, the binding signal in the test with Musashi-1 came to 1480 ± 17 fluorescence intensity; with FIR, 717 ± 15 fluorescence intensity; with HNRNPCP5, 24.6 ± 1.06 fluorescence intensity; with hnRNP-F, 624 ± 22.5 fluorescence intensity; in the test with IGF2BP1, 26.3 ± 0.771 fluorescence intensity; with GRSF1, 1790 ± 23.3 fluorescence intensity. Further, the binding signal with hnRNP-I(3-4) is 323 ± 28.7 fluorescence intensity; with ENOX2, 20.7 ± 2.55 fluorescence intensity; with TAT-SF1, 33.2 ± 1.48 fluorescence intensity; with PSF, 265 ± 6.17 fluorescence intensity; with RKHD1 it was 1260 ± 32.7 fluorescence intensity; with ANKRD17 it was 26 ± 1.62 fluorescence intensity. The binding signal with RBMS3 worked out at 86.8 ± 4.41 fluorescence intensity; in the test with YTHDC2, 27.7 ± 2.35 fluorescence intensity; with VIGILIN(11-14), 145 ± 5.55 fluorescence intensity; with SAFB1 it was 94.4 ± 9.54 fluorescence intensity; with RNPC3(1) it was 38.5 ± 11.8 fluorescence intensity.
With UAGCUUAUCAGACUGAUGUUGA, the binding signal was determined as 156 ± 11 fluorescence intensity with Musashi-1; 1240 ± 132 fluorescence intensity with FIR; 23.4 ± 0.714 fluorescence intensity in the test with HNRNPCP5; 25.7 ± 1.8 fluorescence intensity with hnRNP-F; 23 ± 0.714 fluorescence intensity with IGF2BP1; 39.7 ± 8.15 fluorescence intensity with GRSF1. For the same sequence, the binding signal in the test with hnRNP-I(3-4) was 230 ± 15.3 fluorescence intensity; with RKHD1 it was 977 ± 62.8 fluorescence intensity; in the test with RBMS3, 45.1 ± 0.672 fluorescence intensity; with SAFB1, 37.5 ± 1.2 fluorescence intensity.

The values are drawn from paper PMC11574364.
